Measured values published in PubChem BioAssay.
Calls of active or inactive are those of the source. Unless noted, the rule behind the calls is not given here.

Experiments:
[1] = anti-His antibody binders, primary screen, artefact control for SMM control protein annotation, biochemical, small-molecule microarray, 635 nm fluorescence (AID 1128); conditions: anti-His Alexa647 antibody binding, higher = more signal;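 note: score merges feature fluorescence with signal-to-noise for each printed compound spot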
[2] = test system: Human papillomavirus type 1a E7 protein (residues 1-88); assay: HPV1a E7 small-molecule binders, primary screen, biochemical, small-molecule microarray, residues 1-88, 635 nm (AID 1129); conditions: small-molecule microarray binding, fluorescence 635 nm; higher = more signal
[3] = target: Focal adhesion kinase 1 (Homo sapiens) (UniProt Q05397); assay: small-molecule microarray binders of FAK, primary screen, biochemical, 635/667 nm fluorescence, BSA, DTT (AID 1130); conditions: PTK2 binding, 635 nm fluorescence, higher = more signal;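 note: composite of spot emission at 667 nm and signal to noise over triplicate slides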
Focal adhesion kinase 1 (Homo sapiens), sequence (Q05397 whole entry, looked up): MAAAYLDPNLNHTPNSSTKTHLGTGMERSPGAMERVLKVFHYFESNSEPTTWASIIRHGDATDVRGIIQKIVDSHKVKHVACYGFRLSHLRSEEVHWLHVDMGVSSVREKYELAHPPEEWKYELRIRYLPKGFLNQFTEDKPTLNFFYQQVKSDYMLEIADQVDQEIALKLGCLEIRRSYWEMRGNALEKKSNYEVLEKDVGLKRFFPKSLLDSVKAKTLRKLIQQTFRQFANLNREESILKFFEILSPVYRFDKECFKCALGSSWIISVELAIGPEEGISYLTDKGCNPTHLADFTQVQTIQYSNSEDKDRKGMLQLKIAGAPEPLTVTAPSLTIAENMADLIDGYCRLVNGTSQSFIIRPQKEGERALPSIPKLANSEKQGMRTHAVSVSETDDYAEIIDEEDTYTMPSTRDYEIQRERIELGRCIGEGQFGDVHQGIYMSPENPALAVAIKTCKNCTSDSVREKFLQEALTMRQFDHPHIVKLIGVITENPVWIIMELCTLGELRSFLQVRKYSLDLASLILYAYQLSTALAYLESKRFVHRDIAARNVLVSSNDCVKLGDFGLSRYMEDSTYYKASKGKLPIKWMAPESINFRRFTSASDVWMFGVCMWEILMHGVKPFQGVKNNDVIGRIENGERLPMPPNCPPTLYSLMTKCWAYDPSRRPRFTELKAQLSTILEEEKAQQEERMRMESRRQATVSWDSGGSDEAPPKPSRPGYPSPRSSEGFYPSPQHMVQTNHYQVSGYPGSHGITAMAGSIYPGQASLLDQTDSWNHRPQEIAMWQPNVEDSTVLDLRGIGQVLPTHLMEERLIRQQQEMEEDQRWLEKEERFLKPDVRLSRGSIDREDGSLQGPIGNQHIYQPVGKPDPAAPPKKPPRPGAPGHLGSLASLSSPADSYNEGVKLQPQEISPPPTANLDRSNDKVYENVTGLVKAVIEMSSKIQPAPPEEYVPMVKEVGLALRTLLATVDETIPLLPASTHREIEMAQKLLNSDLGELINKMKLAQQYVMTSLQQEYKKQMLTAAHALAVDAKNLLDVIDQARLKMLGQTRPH

[4] = test system: Fibrinogen (Alexa647-labelled); assay: fibrinogen binders on compound microarrays, profiling panel, artefact control for SMM control-protein annotation, biochemical, small-molecule microarray, 635/667 nm fluorescence (AID 1131); conditions: fibrinogen-A647 binding fluorescence, higher = more signal;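 note: z-score merges 667 nm fluorescence with per-spot signal-to-noise over triplicate slides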
[5] = target: Follistatin (Homo sapiens) (UniProt P19883); assay: follistatin binders on small-molecule microarrays, primary screen, biochemical, small-molecule microarray, 635/667 nm fluorescence (AID 1132); conditions: FST binding, 635 nm fluorescence, higher = more signal
Follistatin (Homo sapiens), sequence (P19883 whole entry, looked up): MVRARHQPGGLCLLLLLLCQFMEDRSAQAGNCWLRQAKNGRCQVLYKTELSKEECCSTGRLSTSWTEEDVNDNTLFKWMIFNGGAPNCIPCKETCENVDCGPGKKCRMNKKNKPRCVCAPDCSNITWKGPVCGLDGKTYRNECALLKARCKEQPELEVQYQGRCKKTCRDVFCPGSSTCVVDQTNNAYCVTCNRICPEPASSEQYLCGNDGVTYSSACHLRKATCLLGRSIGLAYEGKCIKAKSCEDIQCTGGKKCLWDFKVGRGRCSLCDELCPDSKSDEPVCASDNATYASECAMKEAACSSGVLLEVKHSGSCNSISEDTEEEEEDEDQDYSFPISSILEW

[6] = target: Fibroblast growth factor 2 (Homo sapiens) (UniProt P09038); assay: FGF2 binders on small-molecule microarrays, primary screen, biochemical, small-molecule microarray, 635/667 nm fluorescence (AID 1133); conditions: small-molecule microarray binding, FGF2, fluorescence 635/667; higher = more signal
Fibroblast growth factor 2 (Homo sapiens), sequence (P09038 whole entry, looked up): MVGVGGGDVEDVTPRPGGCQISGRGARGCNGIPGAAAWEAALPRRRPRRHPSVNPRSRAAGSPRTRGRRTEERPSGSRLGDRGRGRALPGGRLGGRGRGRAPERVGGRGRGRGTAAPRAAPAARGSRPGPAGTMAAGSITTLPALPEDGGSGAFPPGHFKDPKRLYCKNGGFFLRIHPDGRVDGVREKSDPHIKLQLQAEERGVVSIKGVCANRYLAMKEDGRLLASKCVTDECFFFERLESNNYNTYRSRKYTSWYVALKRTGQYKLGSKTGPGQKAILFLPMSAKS

[7] = mitochondrial membrane potential change in A549 cells, profiling panel, cell-based, JC-1 fluorescence, basal, 24 h, 100 nL (AID 1138); conditions: higher = more signal;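 note: A549 lung adenocarcinoma cells under basal conditions with no added stimulus; test concentration not given here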
Lefty1 = Lefty1 binders on small-molecule microarrays, primary screen, biochemical, small-molecule microarray, 635/667 nm fluorescence (AID 1139); conditions: small-molecule microarray binding, fluorescence 635/667; higher = more signal
[8] = test system: wheat germ agglutinin (Triticum aestivum), Alexa647-labelled; assay: wheat germ agglutinin binders on compound microarrays, profiling panel, artefact control for SMM control-protein annotation, biochemical, small-molecule microarray, 635/667 nm fluorescence (AID 1140); conditions: WGA-A647 binding, 635 nm fluorescence, higher = more signal;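 note: score merges 667 nm feature emission with signal to noise over triplicate slides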
[9] = target: Luciferin 4-monooxygenase (Photinus pyralis) (UniProt P08659); assay: firefly luciferase enzyme inhibitors, primary screen, biochemical, luminescence, purified enzyme, 2006 set (AID 1141); conditions: SteadyGlo luminescence, 30 min, higher = more signal, called active from +8 up or from −8 down;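 note: cell-free assay with purified firefly luciferase at 100 ng per well in PBS; test concentration not given here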
Luciferin 4-monooxygenase (Photinus pyralis), sequence (P08659 whole entry, looked up): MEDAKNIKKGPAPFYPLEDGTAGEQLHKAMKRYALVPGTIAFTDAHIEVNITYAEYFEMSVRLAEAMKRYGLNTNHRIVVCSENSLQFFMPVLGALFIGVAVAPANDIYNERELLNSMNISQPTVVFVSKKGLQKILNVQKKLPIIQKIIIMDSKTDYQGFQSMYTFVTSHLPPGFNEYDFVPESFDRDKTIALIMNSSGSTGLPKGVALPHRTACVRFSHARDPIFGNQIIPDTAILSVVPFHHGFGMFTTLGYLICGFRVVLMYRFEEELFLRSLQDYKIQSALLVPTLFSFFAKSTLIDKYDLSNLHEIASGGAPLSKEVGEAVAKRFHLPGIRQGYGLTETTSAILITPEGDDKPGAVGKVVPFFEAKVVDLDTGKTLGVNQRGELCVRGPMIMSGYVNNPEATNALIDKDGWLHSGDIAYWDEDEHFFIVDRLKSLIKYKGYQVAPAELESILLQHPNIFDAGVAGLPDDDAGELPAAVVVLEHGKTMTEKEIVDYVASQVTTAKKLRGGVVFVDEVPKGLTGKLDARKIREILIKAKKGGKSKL

[10] = test system: Wnt5a (protein binding on small-molecule microarray); assay: Wnt5a binders on small-molecule microarray, primary screen, biophysical, 635/667 nm fluorescence (AID 1142); conditions: 635 nm fluorescence, higher = more signal;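 note: fluorescence read at 667 nm with signal to noise per printed feature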
[11] = cell viability in Huh7 cells, primary screen, cytotoxicity control for HCV replication inhibitor project, CellTiter-Glo luminescence, basal, 48 h (AID 1143); conditions: Huh7 HCV replicon, higher = more signal, called active from +8 up or from −8 down;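 note: Huh7 hepatoma cells carrying a hepatitis C replication reporter with no stimulus; test concentration not given here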
[12] = P. aeruginosa biofilm formation inhibitors, primary screen, PAO1 strain, BacTiter-Glo luminescence, LB-PBS (AID 1144); conditions: 12 h, higher = more signal
[13] = CREB reporter modulators without forskolin, primary screen, cell-based, PC12, CRE-LacZ reporter, unstimulated (AID 1145); conditions: no forskolin, luminescence, 4.5 h, higher = more signal, called active from +8 up or from −8 down
[14] = CREB reporter modulators under forskolin, primary screen, cell-based, PC12, CRE-LacZ reporter, forskolin-stimulated (AID 1146); conditions: luminescence, 4.5 h, higher = more signal, called active from +8 up or from −8 down;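 note: PC12 cells with 6xCRE LacZ reporter stimulated by forskolin 10 µM; beta-galactosidase reporter signal reflecting CREB driven transcription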
[15] = target: Streptavidin (Streptomyces avidinii) (UniProt P22629); assay: streptavidin binders on small-molecule microarray, primary screen, artefact control for SMM compound annotation, biophysical, 635/667 nm fluorescence (AID 1147); conditions: streptavidin binding, higher = more signal;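 note: signal reflects streptavidin binding to arrayed compounds as a control protein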
Streptavidin (Streptomyces avidinii), sequence (P22629 whole entry, looked up): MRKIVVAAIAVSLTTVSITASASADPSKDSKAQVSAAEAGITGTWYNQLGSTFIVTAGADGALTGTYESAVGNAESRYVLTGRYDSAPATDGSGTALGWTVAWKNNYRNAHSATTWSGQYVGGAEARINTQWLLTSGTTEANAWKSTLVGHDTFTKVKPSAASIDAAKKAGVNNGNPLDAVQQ

[16] = small-molecule binders of probe aInhba, primary screen, biochemical, small-molecule microarray, 635/667 nm fluorescence (AID 1148); conditions: higher = more signal;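 note: score merges 667nm spot fluorescence with signal-to-noise for antibody binding to printed compounds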
Torsin-1A (Homo sapiens) [17] = target: Torsin-1A (Homo sapiens) (UniProt O14656); assay: torsin A binders from cell lysate, primary screen, small-molecule microarray, wild-type, 635/667 nm (AID 1149); conditions: COS7 hTOR1A-WT lysate, 635 nm fluorescence, higher = more signal
Torsin-1A (Homo sapiens), sequence (O14656 whole entry, looked up): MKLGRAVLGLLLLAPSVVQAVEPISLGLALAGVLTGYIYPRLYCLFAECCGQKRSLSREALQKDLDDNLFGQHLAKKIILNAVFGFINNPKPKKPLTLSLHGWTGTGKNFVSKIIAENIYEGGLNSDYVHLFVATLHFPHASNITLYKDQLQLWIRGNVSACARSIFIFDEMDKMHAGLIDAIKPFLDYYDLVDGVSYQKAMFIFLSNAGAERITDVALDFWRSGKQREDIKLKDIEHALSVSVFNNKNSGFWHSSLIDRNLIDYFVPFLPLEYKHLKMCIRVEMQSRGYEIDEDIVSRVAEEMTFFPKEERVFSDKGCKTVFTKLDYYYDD

Torsin-1A (Homo sapiens) [18] = target: Torsin-1A (Homo sapiens) (UniProt O14656); assay: small-molecule binders of mutant TOR1A in lysate, primary screen, cell lysate, small-molecule microarray, COS7 lysate, 635/667 nm fluorescence (AID 1150); conditions: COS7 hTOR1A mutant lysate, 635 nm fluorescence, higher = more signal;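 note: score pools 667 nm emission and signal to noise measuring lysate protein binding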
[19] = test system: Sonic hedgehog protein (Shh); assay: small-molecule binders of Shh protein, primary screen, biochemical, small-molecule microarray, 635/667 nm fluorescence (AID 1151); conditions: small-molecule microarray binding, 635 nm fluorescence; higher = more signal;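 note: Shh protein binding to compounds spotted on small-molecule microarray slides; score combines spot fluorescence intensity with signal-to-noise across triplicate slides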

Compound	composite z-score [1]	composite z-score [2]	composite z-score [3]	composite z-score [4]	composite z-score [5]	composite z-score [6]	z-score [7]	composite z-score (Lefty1)	composite z-score [8]	z-score [9]	composite z-score [10]	z-score [11]	z-score [12]	z-score [13]	z-score [14]	composite z-score [15]	composite z-score [16]	composite z-score (Torsin-1A (Homo sapiens) [17])	composite z-score (Torsin-1A (Homo sapiens) [18])	composite z-score [19]
O=C1C[C@@](C(=O)O)(c2ccc([N+](=O)[O-])cc2)[C@@H](c2ccc(CO)cc2I)N1CC12CC3CC(CC(C3)C1)C2	0.829	1.11	0.365	0.607	0.348	-0.35	-1.1	0.665	1.03	-0.869 (inactive)	0.0743	-5.39 (inactive)	-0.142 (inactive)	0.468 (inactive)	3.72 (inactive)	0.975	-0.12	0.663	0.381	0.617
CCN(CC)c1ccc(N2CC=CC34O[C@@H]5C=CCOC(=O)[C@@H]5[C@H]3C(=O)N(CCCCCO)[C@@H]4C2=O)cc1 (stereo not given in full)	3.37	-0.959	-0.0973	-1.59	-0.915	-0.551	1.24	-0.439	-0.559	-0.439 (inactive)	-0.253	-0.286 (inactive)	0.555 (inactive)	1.57 (inactive)	-0.0409 (inactive)	-0.93	-0.186	1.03	1.06	0.146
O=C1O[C@H](c2ccccc2)[C@H](c2ccccc2)N2[C@H]1[C@@H](C(=O)NC[C@H](O)c1ccccc1)[C@]1(C(=O)Nc3ccc(C#CC4=CCCCC4)cc31)[C@H]2c1ccc(O)cc1	1.86	1.17	0.191	0.826	1.35	1.59	-1.38	0.82	0.331	-1.5 (inactive)	0.688	-5.36 (inactive)	-0.354 (inactive)	-0.602 (inactive)	-0.912 (inactive)	0.758	0.121	0.769	1.08	1.51
COCC1=C([C@H](O)CCc2ccccc2)[C@H](CO)[C@@H]2C(=O)N(Cc3ccccc3)C(=O)[C@@H]2C1	-0.219	-0.0814	0.0916	0.292	0.444	0.0451	0.68	0.448	0.131	0.24 (inactive)	0.0713	-0.979 (inactive)	-0.771 (inactive)	0.586 (inactive)	-0.0417 (inactive)	-0.0218	-0.0759	-0.305	0.767	1.03
C=CCC(OC(C)=O)[C@@H]1[C@@H](N(Cc2cc3ccccc3o2)C(=O)c2cccc3ccccc23)c2cc(OCCCO)ccc2N1C(=O)Cc1ccc2ccccc2c1 (stereo not given in full)	0.166	-0.273	-0.0768	0.571	0.416	0.439	-0.274	-0.0817	-0.157	0.209 (inactive)	0.0744	-1.62 (inactive)	0.303 (inactive)	0.992 (inactive)	-0.333 (inactive)	0.435	-0.0589	-0.213	-0.146	0.191
O=C1OCC=C[C@H]2OC34C=CCN(c5ccc6ccccc6c5)C(=O)[C@H]3N(CCO)C(=O)[C@@H]4[C@@H]12 (stereo not given in full)	0.0061	-0.785	-0.415	-1.22	-1.05	-2.06	1.51	-0.455	-1.18	-0.646 (inactive)	-1.26	-0.168 (inactive)	1.89 (inactive)	1.14 (inactive)	0.492 (inactive)	-0.74	-0.0427	-2.04	-2.02	-0.25
CC1CC/C=C\[C@H]2OC34C=CCN(Cn5nnc6ccccc65)C(=O)[C@H]3N(CCCO)C(=O)[C@@H]4C2C(=O)O1 (stereo not given in full)	0.239	-0.326	-0.47	-1.15	-0.693	-1.03	-0.198	-0.146	-1.09	0.885 (inactive)	-0.595	-0.382 (inactive)	-0.281 (inactive)	-0.212 (inactive)	-0.759 (inactive)	-0.958	-0.157	-1.89	-1.33	0.0837
O=C(NCc1ccccc1)[C@@H]1c2ccccc2C(=O)N(C2CCCCC2)[C@H]1c1ccc(CO)cc1	0.61	1.01	0.405	-0.0594	1.29	0.487	2.15	0.917	0.803	-0.441 (inactive)	0.191	-1.08 (inactive)	0.583 (inactive)	0.234 (inactive)	0.174 (inactive)	-0.395	-0.352	0.113	1.11	1.4
O=C1OCC=C[C@H]2OC34C=CCN(CCN5CCOCC5)C(=O)[C@H]3N(CCCCCCO)C(=O)[C@@H]4[C@@H]12 (stereo not given in full)	3.21	-0.206	-0.0142	-0.469	0.277	-0.131	0.582	0.659	-0.0261	-0.689 (inactive)	0.0272	-0.39 (inactive)	1.73 (inactive)	0.862 (inactive)	-0.201 (inactive)	-0.278	-0.0604	0.135	-0.0406	0.572
